SW480 rereplic – induces DNA re-replication in SW480 colon adenocarcinoma cells | SW480 DNA re-replication, Hoechst DNA content imaging, 48 h | Potency, µM (titrated, usually from 46.1 µM), most hits filed as activators | hit rate 1.8% among 340,000; further: nearly all actives have a fitted effect of over 55% in size
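SW480 cells exposed to compounds for 48 hr at 37 C, 5% CO2, then Hoechst-stained 40 min. Nuclear DNA content imaged by fluorescence scanning (405 nm excitation, 500-530 nm emission); re-replication scored as increased high-intensity nuclei.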
KB-3-1 tox – KB-3-1 parental cell cytotoxicity; KB-3-1 viability, CellTiter-Glo ATP luminescence, 72 h; Potency, µM (titrated, usually from 46.1 µM), hits mostly cytotoxic; hit rate 1.4% among 400,000; further: nearly all actives have a fitted effect of over 60% in size
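Here the drug-naive KB-3-1 line serves as comparator for MDR sub-line selectivity; cells received compound titrations, 72 h at 37 °C, then CellTiter-Glo readout.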
MCF10A rereplic – inducers of DNA re-replication in MCF 10A breast cells. MCF 10A DNA re-replication, Hoechst nuclear intensity, 48 h. Potency, µM (series often up to 46.1 µM), hits mostly activators. hit rate 2.9% among 350,000. AID 624296; further: nearly all actives have a fitted effect of over 50% in size
DRD3 agonist – D3 dopamine receptor (human) agonism. P35462. D3R DiscoveRx beta-arrestin cells, luminescence, 90 min. max activation, %. hit rate 0.58% among 410,000. AID 652048; in the data active means max activation above about 30%
Target sequence (P35462 whole entry, looked up): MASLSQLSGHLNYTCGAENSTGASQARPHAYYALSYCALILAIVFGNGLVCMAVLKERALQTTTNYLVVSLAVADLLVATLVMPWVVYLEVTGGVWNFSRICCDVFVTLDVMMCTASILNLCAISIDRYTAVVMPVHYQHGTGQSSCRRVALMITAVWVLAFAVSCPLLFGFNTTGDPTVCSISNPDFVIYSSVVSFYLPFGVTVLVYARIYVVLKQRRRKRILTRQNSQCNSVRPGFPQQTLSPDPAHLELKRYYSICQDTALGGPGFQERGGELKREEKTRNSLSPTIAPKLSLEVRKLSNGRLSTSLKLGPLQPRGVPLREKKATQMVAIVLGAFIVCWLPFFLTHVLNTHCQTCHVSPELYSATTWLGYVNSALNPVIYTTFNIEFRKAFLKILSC
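Cells at 1500/well, incubated overnight, then treated with pinned compounds (dopamine as control) for 90 min at 37 degrees C. DiscoveRx reagent added for 30 - 60 minutes at room temperature; luminescence read.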
DRD3 antagonist – D3 dopamine receptor (human) antagonism. max response, negative = inhibition, %. P35462. AID 652054. hit rate 2.5% among 360,000. D3R cells, DiscoveRx beta-arrestin luminescence, antagonist mode; stronger effect = lower value; in the data active means max response below about -50%; inconclusive means no clear call, values can overlap the other calls
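Cells plated overnight at 1500 cells/well, then exposed to library compounds with dopamine controls for 90 minutes at 37 degrees C. DiscoveRx reagent added for 30–60 minutes at room temperature; luminescence read, quantitative HTS format.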
KB-V1 cytotox – kills drug-selected multidrug resistant KB-V1 cells; KB-V1 MDR cells viability, CellTiter-Glo, 72 h; Potency, µM (top dose mostly 46.1 µM), most hits filed as cytotoxic; hit rate 3.4% among 400,000; AID 1347076; further: nearly all actives have a fitted effect of over 60% in size
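Potencies derive from concentration-effect curves fitted to normalized luminescence (CellTiter-Glo) of KB-V1 cells treated for 72 h at 37 degrees C in phenol-red-free DMEM containing 10% FBS.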
A number is an active result; i = inactive; ? = inconclusive; nt = no result given; ! = not confirmed by another sample; [ ] = another dose, or the depositor's remark. Sampled rows, rich in hits. Any-hit rate of the full collection: about 8.9%. Unless noted, the call rests on the fitted dose curve; in most records, active means well fitted curve in the direction sought with a large enough effect; inconclusive means small, poorly fitted or top-dose-only effect, or another doubt; inactive means no such curve, though single readings can be large; an effect the other way counts as inactive or inconclusive.

SMILES	SW480 rereplic	KB-3-1 tox	MCF10A rereplic	DRD3 agonist	DRD3 antagonist	KB-V1 cytotox
O=[N+]([O-])c1ccc(N/N=C\c2cccn2-c2ccccc2)nc1	?	?	15µM	i	?	?
O=C1CN(C(=O)c2ccccc2)C(c2ccccc2)c2cc(F)ccc2N1 (centres undefined)	i	i	i	i	i	i
CCOc1ccc(C(=O)N(CN2CCCC2=O)c2ccccc2)cc1	i	i	i	i	i	i
COc1cc(/C(O)=C(\C#N)c2nc3ccccc3[nH]2)cc(OC)c1OC	?	i	15µM	i	i	i
O=C(COC(=O)c1cccc(NC(=O)c2ccc(Br)cc2)c1)c1ccc(Cl)cc1	nt	i	nt	i	nt	i
CN1CC(c2ccccc2Cl)C2(COc3ccccc3C2=O)C12C(=O)Nc1ccccc12 (centres undefined)	?	?	?	i	i	?
Cc1ccc(NC(=O)c2cnc3cc(C)ccn3c2=O)c(C)c1	nt	i	nt	i	nt	i
c1ccc(C2=NC(c3ccccc3)N=C(c3ccccc3)N2)cc1	i	i	i	i	?	i
O=S(=O)(NCCc1ccncc1)c1ccc(S(=O)(=O)N2CCCCCC2)cc1	i	i	?	i	i	18µM
Cc1ccc2oc(/N=C(\N)NC(=O)C(C)(C)C)nc2c1	?	i	i	i	-52.2	i
CCOc1ccc(NC(=O)CN2C(=O)COc3ccc(S(=O)(=O)Nc4ccccc4)cc32)cc1	nt	i	nt	i	nt	i
CN(Cc1ccccc1)C(C(=O)NC1CCCCC1)c1ccc(Cl)cc1 (centres undefined)	nt	i	nt	i	nt	i
O=C(CCC(=O)N1CCc2ccccc2C1)N1CCN(S(=O)(=O)c2ccccc2)CC1	i	i	i	i	i	13µM
CCc1nnc2c3ccccc3nc(Nc3ccc(F)cc3C)n12	nt	i	nt	i	nt	i
Cc1cccc(-c2nc(CN3CCCC(C(=O)NCc4ccc(Cl)cc4)C3)c(C)o2)c1 (centres undefined)	nt	i	nt	i	nt	i
Cc1cc(C(=O)COC(=O)Cc2n[nH]c(=O)c3ccccc23)c(C)n1-c1cccc(C(F)(F)F)c1	i	?	i	i	i	21µM
CSc1cccc(NS(=O)(=O)c2ccc3[nH]cc(C(=O)N4CCCCCC4)c(=O)c3c2)c1	nt	i	nt	i	nt	i
Oc1ccc(C=NNc2ccccn2)c(O)c1	?	?	16µM	i	-61	i
CCN1CCN(c2nc(Nc3cccc(C)c3)nc(N)c2[N+](=O)[O-])CC1	i	i	i	i	-65	4.1µM
Cc1cccc(-n2c(O)c(/C=N/NC(=O)c3ccccc3Cl)c3ccccc3c2=O)n1	?	?	i	i	i	i
CCOC(=O)c1cnc(-n2nc(C)cc2C)nc1NC1CCCC1	i	i	i	i	i	5.17µM
COc1cc2ccccc2cc1C(=O)N(CCN(C)C)c1nc2ccc(Br)cc2s1	23µM	?	?	i	?	?
CS(=O)(=O)N(CC(=O)NCCSCc1ccccc1)c1cc(C(F)(F)F)ccc1Cl	nt	i	nt	i	nt	?
Cc1ccccc1-n1c(C)nnc1SCC(=O)N1CCc2ccccc2C1	i	i	?	i	i	6.5µM
O=C(CCNC(=O)c1ccccc1Cl)Nc1cc(C(F)(F)F)ccc1Cl	i	i	i	i	i	i
SMILES	SW480 rereplic	KB-3-1 tox	MCF10A rereplic	DRD3 agonist	DRD3 antagonist	KB-V1 cytotox
NNc1ncnc2scc(-c3ccc(Cl)cc3)c12	i	16µM	?	i	?	?
Cc1nc2cc(Oc3nc(NCCN(C)C)nc4ccsc34)ccc2s1	nt	i	nt	i	-59	i
COc1cc(OC)c(NC(=O)C2=C(C)C(=O)OC23CCN(C(C)=O)CC3)cc1Cl	nt	i	nt	i	nt	i
O=S1(=O)C=C(Sc2nnc(-c3ccccc3)o2)c2ccccc21	0.581µM	14.6µM	?	i	i	?
CCN(CC)S(=O)(=O)c1ccc(C(=O)Nc2nnc(-c3ccco3)o2)cc1	?	?	i	i	i	?
CSc1cccc(NC(=O)N2CCN(c3cc(-c4noc(C)n4)ccc3C)CC2)c1	nt	i	nt	i	nt	?
CCCOc1ccccc1Cn1c(=O)sc2ccccc21	nt	i	nt	i	nt	i
Cc1cccc(Nc2nc(N)c([N+](=O)[O-])c(N3CCN(C)CC3)n2)c1	i	i	i	i	-64	?
N#CC1=C(SCC(=O)c2cc3ccccc3oc2=O)NC(=O)C(C#N)C12CCCC2 (centres undefined)	i	i	i	i	i	i
CCn1cc2nc(SCC(=O)Nc3ccc(OC)cc3OC)n(Cc3ccc(OC)cc3)c(=O)c2n1	7.3µM	?	3.3µM	i	i	?
Cc1cc(C)cc(-n2c(SCC(=O)NC3CCCCC3)nc3c([nH]c4ccccc43)c2=O)c1	nt	i	nt	i	nt	i
Cc1ccc(-c2csc(NC(=O)c3cc([N+](=O)[O-])ccc3N3CCOCC3)n2)cc1	i	i	i	i	i	i
CCOc1ccccc1NC(=O)C(OC(=O)c1ccccc1)c1ccccc1 (centres undefined)	i	i	i	i	i	?
COc1ccc(C(=O)C(/C=N/O)=N/Nc2ccc(F)cc2)cc1	i	i	i	i	i	i
CC1CCCN(CCCNC(=O)c2coc3nc4ccccc4nc23)C1 (centres undefined)	i	i	i	i	i	?
Cc1cc(-c2ccccc2)n[nH]1	i	i	0.65µM	i	i	i
COc1ccc(C)cc1NC(=O)C1CCN(S(=O)(=O)c2c(C)noc2C)CC1	i	i	i	40	i	i
COc1ccnc(CS(=O)c2nc3ccc(OC(F)F)cc3[nH]2)c1OC (centres undefined)	i	nt	i	i	nt	nt
CN(C)C(CNC(=O)c1ccc(Cl)c(S(=O)(=O)N2CCCCCC2)c1)c1ccccc1 (centres undefined)	?	i	i	i	-80.7	i
Cc1cc(C)c(C#N)c(OCC(=O)c2ccc(Br)cc2)n1	?	i	?	i	i	5.8µM
O=[N+]([O-])c1cc(O)c2ncccc2c1	i	?	?	i	-58	18µM
O=C(C1CCCN(S(=O)(=O)c2ccccc2[N+](=O)[O-])C1)N1CCCC1 (centres undefined)	i	i	i	i	i	12µM
Cc1ccc2nc(SCc3nc4c(cnn4-c4ccccc4)c(=O)[nH]3)[nH]c2c1	i	2.59µM	?	i	i	2.31µM
c1ccc(-c2cn3nc(-c4ccccc4)cnc3n2)cc1	nt	i	i	i	i	i
Cc1cccc(Nc2c3c(nc4ncnn24)CCC3)c1	i	i	i	i	i	i
SMILES	SW480 rereplic	KB-3-1 tox	MCF10A rereplic	DRD3 agonist	DRD3 antagonist	KB-V1 cytotox
C/C(=N\NC(=O)c1ccccc1)c1nc2ccccc2n1C	13µM	i	i	i	i	?
O=C(CC(=O)c1ccccc1)Nc1cc(C(F)(F)F)ccc1Cl	i	i	i	i	i	?
CCOc1cc([N+](=O)[O-])cc(/C=N/NC(=O)c2c(-c3ccccc3)noc2C)c1O	8.2µM	?	i	i	i	?
Cc1ccc(S(C)=O)cc1-n1c(=O)n(Cc2ccccc2)c(=O)c2[nH]cnc21 (centres undefined)	i	i	i	i	-104	i
Cc1cc(C)cc(NC(=O)CNS(=O)(=O)c2ccc3nc(C)sc3c2)c1	nt	nt	nt	i	nt	nt
COC(=O)c1ccc2c(=O)n(NC(C)=O)c(=S)[nH]c2c1	i	i	i	i	i	i
CC(C)(C)c1ccc(C(=O)Nc2ccc(-c3nc4ccccc4[nH]3)cc2)cc1	nt	i	nt	nt	nt	i

From PubChem
